Measured values published in PubChem BioAssay (NCATS).
Several values for one entry are separate records, joined by “and”; a condition that tells them apart may be missing. Equal entries are not always repeated. Results filed as inconclusive are left out. Activity calls are given as the source filed them. Unless noted, calls come from the whole dose curve; as a rule, active = well fitted curve in the direction sought with a large enough effect; inconclusive = small, poorly fitted or top-dose-only effect, or another doubt; inactive = no such curve, though single readings can be large; an effect the other way counts as inactive or inconclusive.

How the values were obtained:
[1] = molecular target: Cellular tumor antigen p53 (Homo sapiens) (UniProt P04637); test: Primary qHTS for small molecule compounds that upregulate eGFP-tagged delta133p53alpha (in N-terminal) cells. (AID 2060322); conditions: NCI-H358 eGFP-delta133p53alpha fluorescence, 24 h; activation: hits give high values; note: nearly all actives have a fitted effect of over 75% in size; note: potency is the fitted concentration of half-maximal effect;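 for activation: series mostly up to about 56 µM; 0% = DMSO vehicle and 100% = reference activator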
Sequence of Cellular tumor antigen p53 (Homo sapiens) (P04637 whole entry, looked up): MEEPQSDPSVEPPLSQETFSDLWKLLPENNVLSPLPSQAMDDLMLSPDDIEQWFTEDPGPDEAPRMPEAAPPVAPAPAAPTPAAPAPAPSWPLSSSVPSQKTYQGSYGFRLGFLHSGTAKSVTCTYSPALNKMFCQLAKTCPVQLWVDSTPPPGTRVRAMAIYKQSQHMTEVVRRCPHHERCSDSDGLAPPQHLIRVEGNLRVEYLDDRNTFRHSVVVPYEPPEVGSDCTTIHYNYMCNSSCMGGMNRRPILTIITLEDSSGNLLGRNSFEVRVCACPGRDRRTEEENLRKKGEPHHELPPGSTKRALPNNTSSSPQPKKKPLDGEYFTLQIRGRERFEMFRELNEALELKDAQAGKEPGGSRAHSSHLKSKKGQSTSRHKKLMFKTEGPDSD
In short: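 NCI-H358 cells pre-induced 24 h with 10 ng/ml doxycycline to express N-terminal eGFP-delta133p53alpha, then dosed 24 h at 37C without doxycycline; fixed, Hoechst-stained, GFP intensity by laser scanning cytometry, normalized to DMSO (0%) and 57.5 uM 5-azacytidine (100%).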

[2] = molecular target: Cellular tumor antigen p53 (Homo sapiens) (UniProt P04637); test: Primary qHTS for small molecule compounds that upregulate eGFP-tagged delta133p53alpha (in C-terminal) cells. (AID 2060324); note: potency is the fitted concentration of half-maximal effect
In short: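 In this qHTS, GFP-tagged delta133p53alpha levels are measured in fixed NCI-H358 cells after 24 h compound exposure at 37 °C. The cells are pre-induced with 100 ng/ml doxycycline, and signal is normalized to DMSO-treated wells as 0%.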

[3] = molecular target: Aldehyde dehydrogenase, mitochondrial (Homo sapiens) (UniProt P05091); test: qHTS for Inhibitors of the Aldehyde Dehydrogenase Family (ALDH2) Validation screens (AID 2061302; active = well fitted inhibition curve with a large enough effect; title and protocol of this record describe different tests;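 note: plate controls were DMSO vehicle for no effect and maximal DPI positive control response for full effect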)
[4] = molecular target: Retinaldehyde dehydrogenase 3 (Homo sapiens) (UniProt P47895); test: qHTS for Inhibitors of the Aldehyde Dehydrogenase Family (ALDH1A3) Validation screen (AID 2061312); note: % is set by controls: 0 for no effect and ±100 for the full control effect; nearly all actives have a fitted effect of over 45% in size
[5] = molecular target: Aldehyde dehydrogenase, mitochondrial (Homo sapiens) (UniProt P05091); test: qHTS for Inhibitors of the Aldehyde Dehydrogenase Family (ALDH2) Primary screen (AID 2061308);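 note: plate controls were vehicle for no effect and reference inhibitor for full effect; nearly all actives have a fitted effect of over 55% in size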
[6] = molecular target: Retinaldehyde dehydrogenase 3 (Homo sapiens) (UniProt P47895); test: qHTS for Inhibitors of the Aldehyde Dehydrogenase Family (ALDH1A3) Primary screen (AID 2061315);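 note: plate controls were DMSO vehicle for no effect and reference inhibitor for full effect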
[7] = BET inhibitor-based combinations targeting novel dependencies in MECOM-rearranged (r) AML: SET-2 cell line (AID 2202231); conditions: SET-2 AML cells viability, CellTiter-Glo luminescence, 48 h; viability: hits give low values, concentration not given here; note: nearly all actives have a fitted effect of over 35% in size; note: potency is the fitted concentration of half-maximal effect;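 for viability: plate controls were DMSO treated cells for no effect and wells without cells for full effect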
In short: (§1)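 Cells were plated at 500 per well and exposed to an 11-point dose series of each drug for 48 hr. Viability was measured by CellTiter-Glo luminescence, normalized to DMSO and empty-well controls, and summarized as AUC and per-cell-line Z-AUC.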

[8] = BET inhibitor-based combinations targeting novel dependencies in MECOM-rearranged (r) AML: OCI-AML3 cell line (AID 2202232); conditions: Potency: OCI-AML3 viability; note: nearly all actives have a fitted effect of over 35% in size; note: potency is the fitted concentration of half-maximal effect
In short: as §1

[9] = BET inhibitor-based combinations targeting novel dependencies in MECOM-rearranged (r) AML: MV-4-11 cell line (AID 2202233); note: nearly all actives have a fitted effect of over 45% in size; note: potency is the fitted concentration of half-maximal effect
In short: (§2)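 Activity is given as area under the curve and as Z-AUC, mean-centred within each cell line. It comes from 11-point dose curves normalized to DMSO and empty wells. CellTiter-Glo luminescence was read after 48 hr drug exposure of 500 cells/well.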

[10] = BET inhibitor-based combinations targeting novel dependencies in MECOM-rearranged (r) AML: UCSD-AML1 cell line (AID 2202235); note: nearly all actives have a fitted effect of over 40% in size; note: potency is the fitted concentration of half-maximal effect
In short: as §2

[11] = BET inhibitor-based combinations targeting novel dependencies in MECOM-rearranged (r) AML: AML-191 cell line (AID 2202236; note: nearly all actives have a fitted effect of over 35% in size; note: potency is the fitted concentration of half-maximal effect)
In short: as §1

[12] = BET inhibitor-based combinations targeting novel dependencies in MECOM-rearranged (r) AML: AML-194 cell line (AID 2202237; note: nearly all actives have a fitted effect of over 40% in size; note: potency is the fitted concentration of half-maximal effect)
In short: as §1

[13] = BET inhibitor-based combinations targeting novel dependencies in MECOM-rearranged (r) AML: HNT-34 cell line (AID 2202234); note: nearly all actives have a fitted effect of over 35% in size; note: potency is the fitted concentration of half-maximal effect
In short: as §2

N[C@@H](CCCC(=O)O)C(=O)O
inactive: activation [1] -8.81% | Potency [2] | Potency [3] | Potency [4]

O=C(O)CCc1nc(-c2ccccc2)c(-c2ccccc2)o1
inactive: activation [1] -3.34% and -25.4% | Potency [2] | Potency [3] | Potency [5] | Potency [4] | Potency [6]

O=[N+]([O-])c1ccc(-c2nc(-c3ccc(F)cc3)c(-c3ccncc3)[nH]2)cc1
inactive: activation [1] 47.4% | Potency [2] | Potency [3] | Potency [5] | Potency [4] | Potency [6] | viability [7] 106% | Potency [8] | Potency [10] | Potency [11] | Potency [12]
active: Potency [9] 16.6 µM

CNC(=O)c1cc2c(cn1)[nH]c1ccccc12
inactive: activation [1] 11.5% | Potency [2] | Potency [3] | Potency [4]

NC(=O)C(=O)O
inactive: activation [1] -8.72% | Potency [2] | Potency [3] | Potency [4]

CC(=O)Nc1nnc(S(N)(=O)=O)s1
inactive: activation [1] 21.8% and -10.7% | Potency [2] | Potency [3] | Potency [4]

CS(=O)(=O)c1ccc(-n2nc(C(F)(F)F)cc2-c2ccc(F)cc2)cc1
inactive: activation [1] -27.4% and -11.6% | Potency [2] | Potency [3] | Potency [5] | Potency [4] | Potency [6]

CC(C)(Sc1ccc(CCN(CCCCC2CCCCC2)C(=O)NC2CCCCC2)cc1)C(=O)O
inactive: activation [1] 26.5% and 1.67% and -32.7% | Potency [2] | Potency [3] | Potency [5] | Potency [4] | Potency [6] | Potency [9] | Potency [13] | Potency [10] | Potency [11] | Potency [12]

CCCCc1ncc(/C=C(\Cc2cccs2)C(=O)O)n1Cc1ccc(C(=O)O)cc1
inactive: activation [1] -19.8% and -8.36% and -2.86% | Potency [2] | Potency [3] | Potency [5] | Potency [6]

COC(=O)[C@@H]1[C@H]2C[C@H]3c4[nH]c5ccccc5c4CCN3C[C@@H]2CC[C@@H]1O
inactive: activation [1] -9.53% and 22.3% | Potency [2] | Potency [3] | Potency [5] | Potency [6] | viability [7] 106% | Potency [13]

CC(C)(C(=O)O)c1ccc(C(O)CCCN2CCC(C(O)(c3ccccc3)c3ccccc3)CC2)cc1 (stereo not drawn)
inactive: activation [1] 1.67% and -7.64% and -17.3% | Potency [2] | Potency [3] | Potency [5] | Potency [4] | Potency [6]

CN(C)C(=O)[C@H](O)[C@H](Cc1ccccc1)NC(=O)c1cc2cc(Cl)ccc2[nH]1
inactive: activation [1] -2.47% and -33.3% and 7.64% | Potency [2] | Potency [3] | Potency [5] | Potency [4] | Potency [6] | viability [7] 95.3% | Potency [10] | Potency [11] | Potency [12]

Nc1ncnc2c1c(-c1ccc(Oc3ccccc3)cc1)cn2C1CCCC1
inactive: activation [1] -45.6% | Potency [2] | Potency [3] | Potency [5] | Potency [4] | Potency [6]

CCN(CC)CCCC(C)Nc1c2ccc(Cl)cc2nc2ccc(OC)cc12 (stereo not drawn)
inactive: Potency [3] | Potency [5] | Potency [6]
active: Potency [1] 12.3 µM and 11.7 µM | Potency [2] 26.9 µM | Potency [7] 7.42 µM | Potency [8] 7.42 µM | Potency [9] 2.95 µM | Potency [13] 7.42 µM | Potency [10] 4.68 µM | Potency [11] 7.42 µM | Potency [12] 7.42 µM

CC(=O)N[C@@H](Cc1c[nH]c2ccccc12)C(=O)OCc1cc(C(F)(F)F)cc(C(F)(F)F)c1
inactive: activation [1] -29.2% | Potency [2] | Potency [3] | Potency [4]

O=c1[nH]c2cc([N+](=O)[O-])c([N+](=O)[O-])cc2[nH]c1=O
inactive: activation [1] 41.5% | Potency [2] | Potency [3] | Potency [4]

CC(=O)NC[C@H]1CN(c2ccc(N3CCOCC3)c(F)c2)C(=O)O1
inactive: activation [1] 20.9% and -21.5% and 0.955% | Potency [2] | Potency [3] | Potency [5] | Potency [4] | Potency [6] | viability [7] 105% | Potency [8] | Potency [9] | Potency [13] | Potency [10] | Potency [11]

O=C1NC(=O)/C(=C/c2ccc3c(c2)OC(F)(F)O3)S1
inactive: activation [1] -0.772% and -0.477% | Potency [2] | Potency [3] | Potency [5] | Potency [6]

CN(C)CCCC1(c2ccc(F)cc2)OCc2cc(C#N)ccc21 (stereo not drawn)
inactive: activation [1] 2.08% and 5.36% and -45.1% | Potency [2] | Potency [3] | Potency [5] | Potency [4] | Potency [6]
